Results: the supplement of paper PMC9694430

Key:
Assay in all cases: thermal shift delta Tm vs DMSO control; higher = stronger stabilization (binding)
Details in all cases: 12.5 µM; protein concentration 2 µM
LOC_OS04G57630-cb004 = tested on: LOC_OS04G57630-cb004
Procedure, shortened: (§1)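 Heating from 25°C to 95°C at 0.05°C/s, fluorescence was recorded for 19.5 μl wells of 2 μM E. coli-expressed, purified rice kinase domain in 100 mM potassium phosphate pH 7.5, 150 mM NaCl, 10% glycerol and 5 × SYPRO Orange with compound in DMSO. Boltzmann fits gave melting temperatures for this differential scanning fluorimetry assay. The shift reported is the mean of three replicates against the DMSO-only protein.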

LOC_OS05G07850-cb002 = tested on: LOC_OS05G07850-cb002
Procedure, shortened: as §1

LOC_OS05G16824-cb004 = tested on: LOC_OS05G16824-cb004
Procedure, shortened: as §1

LOC_OS05G28520-cb001 = tested on: LOC_OS05G28520-cb001
Procedure, shortened: as §1

LOC_OS05G30820-cb001 = tested on: LOC_OS05G30820-cb001
Procedure, shortened: as §1

LOC_OS05G43570-cb004 = tested on: LOC_OS05G43570-cb004
Procedure, shortened: as §1

LOC_OS06G16330-cb003 = tested on: LOC_OS06G16330-cb003
Procedure, shortened: as §1

LOC_OS06G22820-cb001 = tested on: T1, LOC_OS06G22820-cb001
T1 sequence (whole entry): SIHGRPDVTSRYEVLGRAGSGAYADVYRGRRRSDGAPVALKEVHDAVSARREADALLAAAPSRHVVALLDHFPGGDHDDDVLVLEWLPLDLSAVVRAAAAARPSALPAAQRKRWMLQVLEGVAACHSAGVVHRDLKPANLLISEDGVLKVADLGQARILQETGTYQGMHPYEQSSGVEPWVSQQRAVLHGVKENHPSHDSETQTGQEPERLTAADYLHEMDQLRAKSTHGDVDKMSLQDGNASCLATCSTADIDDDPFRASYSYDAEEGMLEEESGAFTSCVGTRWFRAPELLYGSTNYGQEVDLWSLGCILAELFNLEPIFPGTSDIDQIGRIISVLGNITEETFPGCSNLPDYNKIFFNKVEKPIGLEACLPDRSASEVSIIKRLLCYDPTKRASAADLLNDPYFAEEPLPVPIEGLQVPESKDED
Procedure, shortened: as §1

LOC_OS07G06570-cb004 = tested on: LOC_OS07G06570-cb004
Procedure, shortened: as §1

LOC_OS07G07230-cb001 = tested on: LOC_OS07G07230-cb001
Procedure, shortened: as §1
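Further: purified Escherichia coli-expressed rice kinase domain construct.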

Chain of LOC_OS06G16330-cb003 (as listed by the source): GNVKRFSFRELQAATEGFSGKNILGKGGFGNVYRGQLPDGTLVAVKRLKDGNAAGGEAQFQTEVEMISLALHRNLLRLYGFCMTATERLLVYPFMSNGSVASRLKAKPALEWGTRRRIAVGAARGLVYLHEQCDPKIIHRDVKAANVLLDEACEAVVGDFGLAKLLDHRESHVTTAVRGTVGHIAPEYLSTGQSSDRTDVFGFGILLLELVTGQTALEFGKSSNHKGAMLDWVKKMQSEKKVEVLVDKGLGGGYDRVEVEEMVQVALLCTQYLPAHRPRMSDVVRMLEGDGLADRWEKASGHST

| SMILES | thermal shift delta Tm (LOC_OS04G57630-cb004) [°C] | thermal shift delta Tm (LOC_OS05G07850-cb002) [°C] | thermal shift delta Tm (LOC_OS05G16824-cb004) [°C] | thermal shift delta Tm (LOC_OS05G28520-cb001) [°C] | thermal shift delta Tm (LOC_OS05G30820-cb001) [°C] | thermal shift delta Tm (LOC_OS05G43570-cb004) [°C] | thermal shift delta Tm (LOC_OS06G16330-cb003) [°C] | thermal shift delta Tm (LOC_OS06G22820-cb001) [°C] | thermal shift delta Tm (LOC_OS07G06570-cb004) [°C] | thermal shift delta Tm (LOC_OS07G07230-cb001) [°C] |
| --- | --- | --- | --- | --- | --- | --- | --- | --- | --- | --- |
| CC1(C)C=Cc2c(ccc3c2OC[C@@H](c2ccc(O)cc2O)C3)O1 [Glabridin] | 0.75 | 1.39 | 7.49 | 0.24 | -0.16 | 0.51 | 0.92 | 0.89 | 0.51 | -0.99 |
| C=CC(=O)Nc1cccc(Nc2nc(Nc3ccc(OCCOC)cc3)ncc2F)c1 | 3.06 | 12.6 | 5.6 | 1.99 | 1.06 | 1.03 | 7.95 | 0.96 | 0.79 | 0.63 |
| C=CCc1ccc(O)c(-c2ccc(O)c(CC=C)c2)c1 [Honokiol] | 0.34 | 0.49 | 1.45 | 0.24 | 0.69 | 0.62 | 0.47 | 0.7 | 0.49 | -0.78 |
| CC(=O)Nc1nc(C)c(-c2ccc(Cl)c(S(=O)(=O)NCCO)c2)s1 | 0.23 | 4.94 | 0.69 | 0.59 | 0.4 | 0.87 | 0.63 | 0.43 | 0.81 | -0.01 |
| COc1ccc(F)c(F)c1C(=O)c1cnc(NC2CCN(S(C)(=O)=O)CC2)nc1N | 0.37 | 3.17 | -1.46 | 0.04 | 0.47 | 0.11 | 1.56 | 0.23 | 0.61 | 0.3 |
| CCc1cccc(CC)c1NC(=O)N1Cc2[nH]nc(NC(=O)c3ccc(N4CCN(C)CC4)cc3)c2C1 | 0.89 | 5.74 | 1.16 | 0.11 | 0.78 | 0.47 | 2.93 | 1.47 | 1.26 | 0.12 |
| O=C(Nc1cc(C(F)(F)F)cc(C(F)(F)F)c1)c1cc(Cl)ccc1O | -0.05 | -0.13 | -0.94 | 0.78 | 0.67 | 0.76 | 0.52 | 0.91 | 1.68 | -0.11 |
| CN1CCN(c2ccc3nc(-c4c(N)c5c(F)cccc5[nH]c4=O)[nH]c3c2)CC1 [Dovitinib (TKI258) Lactate] | 4.11 | 8.85 | 14.8 | 1.89 | 1.87 | 0.71 | 8.12 | 0.62 | 1.96 | 0.72 |
| Cc1ccc([N+](=O)[O-])cc1S(=O)(=O)N(C)/N=C/c1cnc2ccc(Br)cn12 | 1.58 | 1.88 | 3.43 | 1.13 | 0.85 | 1.49 | 7.74 | 0.41 | 1.41 | 0.94 |
| CNC(=O)c1ccc(Nc2ncc(C(F)(F)F)c(NCc3nccnc3N(C)S(C)(=O)=O)n2)cc1 | 2.75 | 10.8 | 9.21 | 6.38 | 4.15 | 0.69 | 5.49 | 0.27 | 0.66 | 0.51 |
| CC(C)c1c2cc(-c3ccnc(NC4CCC(NC5CCOCC5)CC4)n3)ccc2nn1C (stereo not given) | 1.43 | 6.4 | -6.14 | 0.56 | 0.45 | 0.57 | 3.01 | 0.19 | 1.62 | 0.55 |
| CNC(=O)c1ccc(C)c(-n2c(C)cc(OCc3ccc(F)cc3F)c(Br)c2=O)c1 | 0.7 | 0.4 | 0.62 | 0.4 | 0.44 | 0.56 | 0.1 | 0.38 | 0.59 | -0.01 |
| Cc1cc(CS(=O)(=O)c2ccccc2)cc(OCc2ccc(CN3CCC[C@@H]3CO)cc2)c1 | 0.05 | -0.44 | -3.52 | 0.56 | 0.38 | 0.08 | -0.51 | 0.68 | 1.18 | 0.08 |
| NC1(Cc2ccc(Cl)cc2)CCN(c2ncnc3[nH]ccc23)CC1 | 0.12 | 2.2 | 0.61 | 0.49 | 0.66 | 0.72 | 0.73 | 0.61 | 0.47 | -0.27 |
| COc1ccc(Cl)cc1NC(=O)Nc1cc(C)nc2ccccc12 | 0.07 | 0.02 | 0.17 | 0.38 | 0.46 | 0.5 | 0.31 | 0.69 | 0.61 | 0.62 |
| Oc1cc(O)cc(/C=C/c2ccc(O)c(O)c2)c1 [Piceatannol] | 0.71 | 2.79 | -0.53 | 1.37 | 0.74 | 0.72 | 1.4 | 0.94 | 0.43 | 0.27 |
| Cc1ncc(CCCN(C)C)cc1Nc1ncc2c(n1)-c1ccc(C(F)(F)F)cc1NC(=S)C2 | -0.2 | -0.13 | 3.13 | 0.71 | 0.52 | 0.48 | 0.15 | 0.79 | 1.65 | 0.32 |
| CS(=O)(=O)CCNCc1ccc(-c2ccc3ncnc(Nc4ccc(OCc5cccc(F)c5)c(Cl)c4)c3c2)o1 | -0.1 | 1.34 | -0.68 | 0.97 | 0.44 | 0.61 | -0.63 | 1.04 | 0.83 | 0.48 |

| SMILES | thermal shift delta Tm (LOC_OS04G57630-cb004) [°C] | thermal shift delta Tm (LOC_OS05G07850-cb002) [°C] | thermal shift delta Tm (LOC_OS05G16824-cb004) [°C] | thermal shift delta Tm (LOC_OS05G28520-cb001) [°C] | thermal shift delta Tm (LOC_OS05G30820-cb001) [°C] | thermal shift delta Tm (LOC_OS05G43570-cb004) [°C] | thermal shift delta Tm (LOC_OS06G16330-cb003) [°C] | thermal shift delta Tm (LOC_OS06G22820-cb001) [°C] | thermal shift delta Tm (LOC_OS07G06570-cb004) [°C] | thermal shift delta Tm (LOC_OS07G07230-cb001) [°C] |
| --- | --- | --- | --- | --- | --- | --- | --- | --- | --- | --- |
| O=C1NC(=O)C(c2ccccc2[N+](=O)[O-])=C1Nc1ccc(O)c(Cl)c1 | -0.28 | 4.16 | -13.3 | 1.12 | 0.7 | 0.82 | -0.2 | 0.75 | 2.88 | 0.07 |
| c1cn2cc(-c3ccc4cn[nH]c4c3)nc(Nc3ccc(N4CCOCC4)cc3)c2n1 [Entospletinib (GS-9973)] | 0.36 | 7.87 | 0.89 | 1.02 | 0.84 | 0.74 | 9.22 | 0.27 | 1.71 | 0.6 |
| C[C@@]1(C(=O)Nc2ccc(F)nc2)CCCN1c1nc(Nc2cc(C3CC3)n[nH]2)c2cccn2n1 | 0.45 | 6.93 | 7.72 | 1.51 | 0.52 | 0.32 | 7.13 | -0.88 | 1.23 | 0.05 |
| Oc1cccc(-c2nc(N3CCOCC3)c3oc4ncccc4c3n2)c1 | -0.25 | 0.47 | 1.57 | 0.51 | 0.49 | 0.69 | 0.07 | 0.82 | 1.15 | 0.33 |
| C[C@H](CN(C)C)Oc1nc(Nc2cc3cccc(Cl)c3cn2)cnc1C#N | -0.04 | 5.49 | 3.41 | 0.32 | 0.46 | 0.43 | 1.98 | 0.49 | 0.8 | 0.34 |
| CCc1cc(Nc2nccc(-c3c(-c4ccc(OC)c(C(=O)Nc5c(F)cccc5F)c4)nc4ccccn34)n2)c(OC)cc1N1CCC(N2CCN(S(C)(=O)=O)CC2)CC1 | -0.18 | 0.07 | -0.08 | 1.11 | 0.41 | 0.31 | -0.08 | 0.94 | 0.75 | 0.69 |
| COC1(c2sc3c(N4CCOCC4)nc(-c4cnc(N)nc4)nc3c2C)COC1 | 0.27 | 5.18 | 1.1 | 0.27 | 0.59 | 1.45 | 3.12 | 0.17 | 0.85 | 0.65 |
| Cn1c(Nc2ccc(C(F)(F)F)cc2)nc2cc(Oc3ccnc(-c4ncc(C(F)(F)F)[nH]4)c3)ccc21 | 1.62 | 0.57 | 1.67 | 0.86 | 0.81 | 3.24 | 1.24 | 2.74 | 1.82 | -0.2 |
| COc1cc2nccc(Oc3ccc(NC(=O)NC4CC4)c(Cl)c3)c2cc1C(N)=O [Lenvatinib (E7080)] | 1.31 | 3.32 | -2.91 | 0.18 | 0.7 | 0.32 | 1.75 | 0.98 | 0.84 | 0.35 |
| Cc1cc(C)c(/C=C2\C(=O)Nc3ccccc32)[nH]1 [Semaxanib (SU5416)] | 0.62 | 6.49 | 8.99 | 0.65 | 0.48 | 0.37 | 6.54 | 0.6 | 1.4 | -0.2 |
| CC(C)(C)c1cc(NC(=O)Nc2ccc(-c3cn4c(n3)sc3cc(OCCN5CCOCC5)ccc34)cc2)no1 [Quizartinib (AC220)] | 0.97 | 1.54 | -1.62 | 0.28 | 0.82 | 0.27 | 0 | 0.73 | 1.04 | 0.45 |
| N#CC1(c2ccc(NC(=O)c3cccnc3NCc3ccncc3)cc2)CCCC1 [Apatinib] | 0.34 | 0.8 | -5.15 | 0.2 | 0.66 | 0.51 | -0.32 | 0.38 | 1.2 | 0.05 |
| O=C1NC(=O)C(=Cc2ccc(-c3ccc(F)cc3)o2)S1 (stereo in doubt) | 0.48 | 1.37 | -3.64 | 0.89 | 0.73 | 1.06 | 0.12 | 0.65 | 0.53 | 0.04 |
| C=CC(=O)Nc1cccc(Oc2nc(Nc3ccc(N4CCN(C)CC4)cc3)ncc2Cl)c1 | 1.97 | 11.6 | 8.96 | 4.43 | 1.14 | 0.72 | 5.65 | 0.76 | 0.79 | 1.03 |
| CS(=O)(=O)CCNCc1ccc(-c2ccc3ncnc(Nc4ccc(OCc5cccc(F)c5)c(Cl)c4)c3c2)o1 [Lapatinib] | 0.95 | 5.03 | -0.92 | 0.22 | 0.61 | 1.4 | 0.59 | 1.74 | 2.3 | -0.12 |
| CN1CCN(CCOc2cc(OC3CCOCC3)c3c(Nc4c(Cl)ccc5c4OCO5)ncnc3c2)CC1 [Saracatinib (AZD0530)] | 0.78 | 7.68 | 3.59 | 0.24 | 0.41 | 0.7 | 7.52 | 0.89 | 1.29 | 0.13 |
| C[C@@H](Oc1ccc2[nH]nc(/C=C/c3cnn(CCO)c3)c2c1)c1c(Cl)cncc1Cl | 8.94 | 16 | 12.1 | 1.22 | 6.07 | 0.92 | 15.1 | -0.35 | 0.87 | 0.66 |
| Cc1nc(Nc2ncc(C(=O)Nc3c(C)cccc3Cl)s2)cc(N2CCN(CCO)CC2)n1 [Dasatinib] | 2.57 | 4.35 | 5.06 | 1.02 | 0.42 | 0.75 | 1.61 | 0.79 | 1.03 | 1.1 |
